Source: PubChem BioAssay
Most compounds without a hit are left out; they make up all but 21% or so of the library.
CHX counter = affects cycloheximide protein synthesis inhibition readout, counter-screen | cell reporter, cycloheximide protein synthesis inhibition counterscreen | max response, % | 300,000 tested, 12% active | AID 2314; in the data active = max response mostly above about 13%, no sharp cut-off; inactive = mostly below about 14%; note: read at 38.3 µM for the half of the compounds with a filed dose; 0% is about no effect
NS1 function inh = influenza NS1 inhibition; Potency, µM (top dose mostly 46.1 µM), for inactives: at the top dose activity, positive = more growth; 270,000 tested, 0.4% active; calls by dose curve; note: potency is the fitted concentration of half-maximal effect; actives are rising curves; nearly all actives have a fitted effect of over 50% in size
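Read-out: OD600 growth recovery of NS1-expressing budding yeast. Cells grown overnight at 30C in -URA glucose medium, washed, resuspended and diluted 1:100 in 2% galactose assay medium, pH 6.0. Same strain lacking NS1 served as positive control.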
Sm TGR block = blocks Schistosoma mansoni thioredoxin glutathione reductase; Q962Y6; purified TGR, DTNB reduction, TNB absorbance 405 nm; Potency, µM (highest dose often 114 µM), inactives show top-dose activity change, negative = inhibition, most hits filed as inhibitors; 360,000 tested, 3% active; AID 485364; note: potency is the fitted concentration of half-maximal effect; % is set by controls: 0 for no effect and ±100 for the full control effect; nearly all actives have a fitted effect of over 60% in size
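TGR 20 nM + NADPH 100 uM (dispensed conc.), cpd preinc 15 min RT; start with NADPH (500 uM addition) then DTNB (15 mM addition). Kinetic TNB absorbance, 405 nm filter. Four-parameter Hill fit across titration.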
Pf growth 48h = inhibits P. falciparum growth in the first generation, 48 h | 310,000 tested, 5.9% active | AID 504832 | Potency, µM (series often up to 28.7 µM), inactives show top-dose activity change, negative = inhibition, usual class: inhibitors | P. falciparum luciferase growth in erythrocytes, 48 h; note: potency is the fitted concentration of half-maximal effect; % is set by controls: 0 for no effect and ±100 for the full control effect
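Erythrocytes infected with P. falciparum carrying an integrated firefly luciferase reporter (2% hematocrit, 0.1% parasitemia final) were exposed to compounds in RPMI 1640 with 0.5% Albumax at 37 C, 5% CO2. Growth inhibition was scored as reduced luminescence.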
Shiga toxin inh = inhibitors of Shiga toxin in Vero cells. inhibition, % at 38.7 µM. Vero cells, Shiga toxin protein synthesis inhibition reporter. 290,000 tested, 9.2% active; in the data active = inhibition mostly above about 28%, no sharp cut-off; inactive = mostly below about 43%; note: 0% is about no effect
Pf growth 96h = P. falciparum growth inhibition at 96 hours. P. falciparum luciferase reporter growth, 96 h. Potency, µM (highest dose often 28.7 µM), for the others: at the highest dose activity change, negative = inhibition, most hits filed as inhibitors. 320,000 tested, 6.9% active. AID 504834; note: potency is the fitted concentration of half-maximal effect; % is set by controls: 0 for no effect and ±100 for the full control effect
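96 h incubation, 37 C, 5% CO2, of luciferase-reporter P. falciparum-infected RBCs (2% hematocrit, 0.05% parasitemia final) with test compounds; endpoint luminescence.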
* = called active by the depositor; i = inactive; ? = inconclusive; . = not tested or not shown; [ ] = remark or other dose. Unless noted, calls come from the whole dose curve; as a rule, active = well fitted curve in the direction sought with a large enough effect; inconclusive = small, poorly fitted or top-dose-only effect, or another doubt; inactive = no such curve, though single readings can be large; an effect the other way counts as inactive or inconclusive.

SMILES	CHX counter	NS1 function inh	Sm TGR block	Pf growth 48h	Shiga toxin inh	Pf growth 96h
CCC(=O)Nc1ccc(S(=O)(=O)Nc2cccnc2)cc1	-3	8%	0%	12%	-18	2%
NS(=O)(=O)c1cc(C(=O)NC2CCSc3ccccc32)ccc1Cl (centres undefined)	-4	2%	-17%	-2%	-14	5%
CC(C)(C)[C@@H](O)C(Cc1ccc(Cl)cc1)n1cncn1 (some centres undefined)	0	.	.	.	-1	.
COc1ccc(Nc2nc(-c3sc(NC(C)=O)nc3C)cs2)cc1	-1	16%	?	.	1	10µM*
O=C(CSc1ncnc2scc(-c3ccccc3)c12)N1CCN(Cc2ccc3c(c2)OCO3)CC1	0	13%	3%	-1%	-7	?
c1ccc(N2CCN(c3nc4ccccc4n4nnnc34)CC2)cc1	38*	22%	8%	?	28*	-11%
COc1ccc(NC(=O)c2cc(S(=O)(=O)N3CCOCC3)cs2)cc1	15	0%	-5%	0%	-10	3%
Cc1ccc(NC(=O)CCS(=O)(=O)c2cc3[nH]c(=O)c(=O)[nH]c3cc2C)cc1	9	1%	-24%	6%	-9	4.1µM*
CCOc1ccc(N(CC(=O)NC2CCCCC2)S(=O)(=O)c2c(C)noc2C)cc1	-2	2%	-2%	0%	-5	15%
CN1N=C2c3ccccc3CCCC2C1c1ccc(F)cc1 (centres undefined)	39*	-9%	6%	-29%	76*	25%
Cc1ccc(NC(=O)C2CCN(S(=O)(=O)c3ccc4c(c3)OCCO4)CC2)c(O)c1	.	.	-5%	?	.	12µM*
O=C(Nc1ccccc1N1CCCCC1)c1ccc(F)c(S(=O)(=O)N2CCOCC2)c1	.	.	4%	13µM*	.	?
C=CCCN(C1CCCC1)S(=O)(=O)c1ccccc1Br	5	-11%	2%	?	1	15µM*
CSc1ccccc1C(=O)NC1CCCN(Cc2ccccc2F)C1 (centres undefined)	-1	2%	1%	-12%	-2	-8%
O=C1NC(=O)N(c2ccccc2)C(=O)/C1=C\c1ccccc1[N+](=O)[O-]	2	4%	3.5µM*	42%	11	45%
CCOC(=O)C(Sc1cc(C)nc(N)n1)C(C)=O (centres undefined)	1	3%	-20%	.	18	2%
Cc1ccc(CCC(=O)Nc2ccc(CC(=O)O)cc2)o1	9	?	?	-7%	-8	-18%
CCc1ccc(CNc2ccc3c(c2)ncn3CC)cc1	53*	-5%	4.5µM*	11%	86*	-20%
CCC(C)NC(=O)Cn1c(=O)n(-c2cc(OC)cc(OC)c2)c(=O)c2ccccc21 (centres undefined)	.	.	2%	.	.	.
CC(C)(C)n1cnc2cc(NCc3ccc(Br)cc3)ccc21	47*	-4%	-9%	-13%	117*	-13%
O=C(NC1=NCCS1)c1ccccc1Cl	8.2*	-25%	0%	6%	15	3%
CC(=O)c1cccc(NC(=O)COc2cc3oc(=O)c(CC(C)O)c(C)c3cc2Cl)c1 (centres undefined)	-3	-6%	-6%	?	-6	10µM*
CSc1cccc(CNC(=O)C2CCC(=O)N(Cc3cccc(C(F)(F)F)c3)C2)c1 (centres undefined)	22*	12%	-8%	3%	86*	-5%
CC1(C)CC(=O)C2=C(C1)OC(N)=C(C#N)C2c1ccccc1[N+](=O)[O-] (centres undefined)	-4	-1%	22µM*	7%	26	51%
C=CCn1c(C)csc1=Nc1ccccc1C	30*	-3%	0%	49%	75	?
SMILES	CHX counter	NS1 function inh	Sm TGR block	Pf growth 48h	Shiga toxin inh	Pf growth 96h
Cc1ccc2nc(NC(=O)CN3CCN(c4ccccn4)CC3)sc2c1	-3	1%	-16%	31%	16	53%
Cc1cc(C)nc(N/N=C/C(Cl)=C/c2ccccc2)n1	30*	-11%	-12%	.	50*	3.7µM*
O=C(CSc1nnc(CN2CCOCC2)n1-c1ccccc1)N1CCc2ccccc21	-2	-11%	-3%	3%	-12	13µM*
O=C(Nc1ccccc1C(F)(F)F)c1ccc(F)c(S(=O)(=O)N2CCOCC2)c1	1	-12%	0%	-21%	-23	.
O=C1CCN(Cc2ccc(Br)cc2)CCN1[C@H](CO)c1ccccc1	-5	-8%	8%	-17%	-2	-14%
CC(C)Cn1cnc2sc3c(c2c1=N)CCCC3	6	-1%	-5%	.	33	.
COc1cccc(C2=CC(c3cccc(OC)c3OC(F)F)n3nnnc3N2)c1 (centres undefined)	17*	2%	-6%	?	8	233%
CCc1ccc2[nH]c(C(=O)N(C)c3ccc(F)cc3F)cc2c1	12	7%	-16%	-34%	-4	3%
S=C(NCCc1ccccc1)Nc1ccc(N2CCCCC2)cc1	20*	-4%	-14%	?	32	?
N#C/C(=C\c1ccco1)C(=O)NCC1CCCO1 (centres undefined)	17*	1%	-23%	44%	50*	12%
O=C(Nc1ccc2c(c1)OCCO2)C1CCN(S(=O)(=O)c2ccc3c(c2)OCCO3)CC1	15	-63%	-7%	-28%	10	.
O=C(O)c1ccc(N/N=C2/CCSc3ccc(F)cc32)cc1	38*	-108%	1%	10%	34	57%
CSc1nc(C)c(C(=O)C[n+]2ccccc2C)cc1C#N	-2	2%	2%	15µM*	9	?
O=C(c1ccccc1)N1CCN(C(=O)c2cc3ccccc3oc2=O)CC1	-9	7%	17%	-6%	4	3%
O=C(COc1ccccc1)Nc1ccc(C(=O)OCc2cc(=O)n3nc(C4CC4)sc3n2)cc1	.	.	-4%	.	.	.
Cc1ccc2c(c1)-c1c(ssc1=S)C(C)(C)N2C(=O)c1ccco1	-2	11%	-5%	0.93µM*	-2	-6%
Cn1c(SCC(=O)c2ccccc2)nnc1-c1cccc(N)c1	29*	3%	-11%	.	65	3%
CCN1C(=C2C(=O)c3ccccc3C2=O)C=Cc2ccccc21	25*	-6%	-25%	.	39*	9%
Cc1c(Cl)cnc(NC(=O)COC(=O)C(NC(=O)c2ccco2)C(C)C)c1Cl (centres undefined)	-1	-8%	35µM*	5%	11	?
CCc1ccc(-c2cc(N)n(-c3ccccc3)n2)cc1	33*	.	5%	388%	154*	425%
